Laboratory results reported in PubChem BioAssay (NCATS).
Records with an inconclusive call do not appear. Active and inactive are the calls of the source. Calls come from the whole dose curve; as a rule, active = well fitted curve in either direction with a large enough effect (not every such curve was filed as active); inconclusive = small, poorly fitted or top-dose-only effect, or another doubt; inactive = flat fitted curve, though single readings scatter.

Target: Mitogen-activated protein kinase 10 (Mus musculus) (UniProt Q61831)
Experiment: JNK3 AlphaScreen Assay (AID 530);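 note: kinase came from lysate of stimulated human HepG2 cells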
Conditions: JNK3 lysate, c-Jun phosphorylation; series mostly up to 57.1 µM
Outline: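 Phosphorylation of biotinylated GST-cJun(1-79) at Ser73 is measured by AlphaScreen proximity luminescence. Enzyme is JNK3 in HepG2 lysates activated with interleukin-1beta and tumor necrosis factor alpha; ATP is 10 uM final.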

Potency, inactive:
CC(=O)NCCNc1nc(-c2cccc(NS(C)(=O)=O)c2)nc2ccccc12
Cc1noc(C)c1-c1nccc(NCCN2CCOCC2)n1
Cc1cnc(CNc2ccnc(-c3cccc(NS(C)(=O)=O)c3)n2)cn1
COc1cccc(Cn2c(=O)c(-c3cccc(C#N)c3)nc3cnc(N4CCOCC4)nc32)c1
CN(C)C(=O)c1ccc(-c2cncnc2-n2ccnc2)cc1
COc1ccccc1-c1cc(NCc2cnc(C)cn2)ncn1
CNc1nc(-c2cccc(C#N)c2)nc2ccccc12
COCCNc1nc(-c2c(C)noc2C)nc2ccccc12
CN(C)C(=O)c1ccc(-c2ccc3ncnc(N4CCOCC4)c3c2)cc1
COc1ccccc1CNc1ccnc(-c2ccccc2Cl)n1
COc1cccc(Cn2c(=O)c(-c3ccc(F)cc3)nc3cncnc32)c1
Cc1noc(C)c1-c1nc(NC2CC2)c2ccccc2n1
COc1cccc(Nc2ncc3ncc(=O)n(C[C@H]4CCCO4)c3n2)c1
Cn1cc(-c2nc3cncnc3n(C3CC3)c2=O)c2ccccc21
COc1ccc(-c2nc3cnc(OCc4ccccc4)nc3n(CCC#N)c2=O)cc1
COc1cccc(-c2cc(NCc3cnc(C)cn3)ncn2)c1
CC(=O)NCCNc1nc(-c2ccccc2C)nc2ccccc12
COc1ccc(Oc2ncc3nc(-c4ccc(F)cc4)c(=O)n(Cc4cccs4)c3n2)cc1
COc1ccc2[nH]cc(CCNc3ncncc3-c3cccnc3)c2c1
